# Experimental data taken from PubChem BioAssay (NCATS).
# Several values for one entry are separate records, joined by “and”; a condition that tells them apart may be missing. Equal values may be shown once. Records with an inconclusive call do not appear. A call without a number means that no potency is given here. Activity calls are given as the source filed them. The call rests on the fitted dose curve; in most records, active means well fitted cell-killing curve with a large enough effect; inconclusive means small, poorly fitted or top-dose-only effect; inactive means no such curve, though single readings can be large or run the other way.
# Assay: qHTS of pediatric cancer cell lines to identify multiple opportunities for drug repurposing: Confirmatory screen for DAOY cells (AID 1347114); further: nearly all actives have a fitted effect of over 65% in size
# Conditions: DAOY medulloblastoma cells viability, cytotoxicity qHTS; series mostly up to 45.9 µM
# Excerpt: Drug repurposing or repositioning has been offered as a strategy for drug development in oncology programs. This approach has special potential for childhood cancers and other rare or orphan diseases, where the expected return on new drug development has been a disincentive to pharmaceuticals.
# In this project we exploit the poly-pharmacology of drugs to discover new indications via phenotypic screening of a panel of 19 well-characterized cell lines derived from solid tumors seen in children and adolescents. The goal is to identify approved drugs with previously unrecognized anticancer properties that has the potential to reveal new mechanisms and biological processes involved in carcinogenesis or drug resistance. We employed a titration-based paradigm (quantitative high-throughput screening or qHTS), where all compounds were tested at multiple concentrations for their effect on cell viability. Concentration-response curves (CRCs) were derived directly from the primary screen, and both potency and efficacy values were used to identify compounds with robust bioactivity profiles. We screened the NIH Chemical Genomics Center (NCGC) Pharmaceutical Collection (NPC) and Mechanism Interrogation Plate (MIPE) small molecule collections of approved and investigational compounds against these cell lines; and measured metabolically active cells after 48 hours of compound treatment as a proxy for cell viability.
# Assay Submitter: Nathalia J. Martinez, National Center for Advancing Translational Sciences, National Institutes of Health, Rockville, MD, USA; email: natalia.martinez@nih.gov
# [1] Shen, M et al. Quantitative high-throughput phenotypic screening of pediatric cancer cell lines identifies multiple opportunities for drug repurposing. Oncotarget 2017 Dec 19;9(4):4758-4772. PMID 29435139.
# The cells were obtained from University of North Carolina (UNC), Pediatric Preclinical Testing Program (PPT), and Coriell Institute (CI).
# qHTS cell viability assay:
# Cells were assayed in growth media at a density of 500-1,000 cells/well. Five microliters of cells were dispensed into 1,536-well, white, solid-bottom, TC-treated plates (Greiner Bio One) using a multidrop dispenser and incubated at 37 degrees C, 5% CO2, under a humidified atmosphere for 5 hours. Twenty-three nanoliters of compounds and controls (neutral control DMSO or positive control bortezomib at final concentration of 2.3 µM) were subsequently transferred by Kalypsys pintool. For primary screens, the MIPE collection was tested at 11-point dilutions (final concentrations range from 0.78 nM to 46 µM) and the NPC collection at 8-point dilutions (final concentrations range from 0.59 nM to 46 µM). Compounds tested in follow-up screens were assayed at 11-point dilutions. Cells were incubated for 48 hours, followed by addition of 3 uL of CellTiter-Glo (Promega). After a 15 min incubation at room temperature, samples were analyzed for luminescence intensity using a ViewLux High-throughput CCD imager equipped with clear filters.
# Potency means the concentration at half of the fitted maximal effect.
row,Structure (SMILES),Potency
1,CNNCc1ccc(C(=O)NC(C)C)cc1,inactive
2,C[C@@H](CN1CC(=O)NC(=O)C1)N1CC(=O)NC(=O)C1,inactive
3,CC1CC2C3CCC4=CC(=O)C=C[C@]4(C)[C@@]3(F)[C@@H](O)C[C@]2(C)[C@@]1(O)C(=O)CO (stereo partly specified),inactive
4,CCOC(=O)c1ccc(C#Cc2ccc3c(c2)C(C)(C)CCS3)nc1,inactive
5,Nc1nc(N)nc(-c2cc(Cl)ccc2Cl)n1,inactive
6,CN(C)c1ccc(C(=C2C=CC(=[N+](C)C)C=C2)c2ccc(N(C)C)cc2)cc1,737 nM (active)
7,O=NN(CCCl)C(=O)NC1CCCCC1,inactive
8,CC(C)NCC(O)c1ccc(NS(C)(=O)=O)cc1 (stereo unspecified),inactive
9,Nc1nc(F)nc2c1ncn2[C@@H]1O[C@H](CO)[C@@H](O)[C@@H]1O,inactive
10,COc1ccc(-c2ccc3cc(C(=O)O)ccc3c2)cc1C12CC3CC(CC(C3)C1)C2,inactive
11,COc1ccc(C(=O)CC(=O)c2ccc(C(C)(C)C)cc2)cc1,inactive
12,Nc1nc(=S)c2[nH]cnc2[nH]1,2.61 µM (active) and 1.47 µM (active)
13,CNS(=O)(=O)CCc1ccc2[nH]cc(C3CCN(C)CC3)c2c1,inactive
14,CS(=O)(=O)c1ccc([C@@H](O)[C@@H](CO)NC(=O)C(Cl)Cl)cc1,inactive
15,Nc1[nH]c(=O)ncc1F,inactive
16,COC(=O)Nc1nc2ccc(S(=O)c3ccccc3)cc2[nH]1 (stereo unspecified),928 nM (active)
17,COC(=O)Nc1nc2ccc(C(=O)c3ccccc3)cc2[nH]1,928 nM (active)
18,CCC(=O)O[C@]1(C(=O)CCl)[C@@H](C)C[C@H]2[C@@H]3CCC4=CC(=O)C=C[C@]4(C)[C@@]3(F)[C@@H](O)C[C@@]21C,inactive

row,Structure (SMILES),Potency
1,CCOC(=O)[C@H](CCc1ccccc1)N[C@H]1CS[C@H](c2cccs2)CN(CC(=O)O)C1=O,inactive
2,CO[C@@]12[C@H](COC(N)=O)C3=C(C(=O)C(C)=C(N)C3=O)N1C[C@@H]1N[C@@H]12,14700 nM (active)
3,COc1cc([C@@H]2c3cc4c(cc3[C@H](O)[C@H]3COC(=O)[C@H]23)OCO4)cc(OC)c1OC,14.7 nM (active)
4,CC(C)(C#N)c1cc(Cn2cncn2)cc(C(C)(C)C#N)c1,inactive
5,CCCCOc1ccc(CC(=O)NO)cc1,inactive
6,N=C(N)c1ccc(OCCCCCOc2ccc(C(=N)N)cc2)cc1,14700 nM (active)
7,O=C(NCC1CN(c2ccc(N3CCOCC3=O)cc2)C(=O)O1)c1ccc(Cl)s1 (stereo unspecified),inactive
8,CC(C(=O)O)c1ccc2c(c1)CC(=O)c1ccccc1S2 (stereo unspecified),inactive
9,COC(=O)Nc1nc2ccc(Sc3ccccc3)cc2[nH]1,928 nM (active)
10,Cn1nnc2c(C(N)=O)ncn2c1=O,inactive
11,COc1nc(N)nc2c1ncn2[C@@H]1O[C@H](CO)[C@@H](O)[C@@H]1O,inactive
12,CC(C)(C)C(=O)OCOP(=O)(COCCn1cnc2c(N)ncnc21)OCOC(=O)C(C)(C)C,inactive
13,COc1cc(NCc2ccc3nc(N)nc(N)c3c2C)cc(OC)c1OC,inactive
14,NC(=O)c1cccnc1,inactive
15,COc1cc2nc(N3CCCN(C)CC3)nc(NC3CCN(Cc4ccccc4)CC3)c2cc1OC,inactive
16,S=P(N1CC1)(N1CC1)N1CC1,inactive
17,O=S(=O)(O)CCS,inactive
18,C[C@@H]1C[C@H]2[C@@H]3CCC4=CC(=O)C=C[C@]4(C)[C@@]3(Cl)[C@@H](O)C[C@]2(C)[C@@]1(OC(=O)c1ccco1)C(=O)CCl,10400 nM (active)
